# Bioassay records: PubChem, several laboratories
# Arbovirus inh: antivirals against arbovirus infection, primary screen, cell-based, full library, 10K replicate subset | arbovirus infection cell-based antiviral screen | inhibition, % at 10 µM | 200,000 compounds, 0.37% hits | AID 1251, 2008; in the data active = inhibition above about 30%
# Hsp70 activator: Hsp70 transcriptional activators, primary screen, cell-based, HeLa, Hsp70 promoter luciferase, luminescence, 10 µM; HeLa Hsp70 promoter luciferase reporter; scaled: vehicle 0, proteasome-inhibitor control 100%; 200,000 compounds, 0.04% hits; activation, % at 10 µM;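 active = activation above the mean across all tested compounds plus 3 SD, cutoff set per campaign, cut at about 5.5% in these data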;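 note: 100% = MG132 at 30 µM as the positive control and 0% = DMSO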
# PKD1 inh: inhibitors of human PKD1 kinase, biochemical, fluorescence polarization. 200,000 compounds, 0.056% hits. AID 797, 2007. PKD1 kinase fluorescence polarization assay. Serine/threonine-protein kinase D1 (Homo sapiens), Q15139. inhibition, % (no concentration beside the values); in the data active = inhibition above about 50%
# HMGR II inh: inhibitors of E. faecalis class II HMGR, primary screen, biochemical, Enterococcus faecalis | HMG-CoA reductase (Enterococcus faecalis, mvaE) | purified E. faecalis HMGR, NADPH absorbance 340 nm kinetic | inhibition, % at 10 µM | 190,000 compounds, 0.41% hits;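 active = inhibition above a set limit, the median over all tested compounds plus 3 SD, cut at about 9.5% in these data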;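 note: enzyme runs in reverse so mevalonate oxidation gives rising NADPH absorbance; 0% = complete reaction with DMSO and 100% = background rate lacking mevalonate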
# Wee1 stabilizer: Wee1 degradation inhibitors, primary screen, cell-based, HeLa, Wee1K328M-luciferase, luminescence; reporter increase, % at 5 µM; 220,000 compounds, 1.2% hits; HeLa Luc-Wee1K328M stability; 100% = proteasome inhibitor MG132 effect; AID 1321, 2008;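 active = activation above the mean of all tested compounds plus 3 SD, set per screening run, cut at about 8.8% in these data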;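 note: cells exposed to compound for 20 h before luminescence read; 0% = DMSO alone and 100% = MG132 at 30 µM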
# Target sequence (P30291 whole entry K328M): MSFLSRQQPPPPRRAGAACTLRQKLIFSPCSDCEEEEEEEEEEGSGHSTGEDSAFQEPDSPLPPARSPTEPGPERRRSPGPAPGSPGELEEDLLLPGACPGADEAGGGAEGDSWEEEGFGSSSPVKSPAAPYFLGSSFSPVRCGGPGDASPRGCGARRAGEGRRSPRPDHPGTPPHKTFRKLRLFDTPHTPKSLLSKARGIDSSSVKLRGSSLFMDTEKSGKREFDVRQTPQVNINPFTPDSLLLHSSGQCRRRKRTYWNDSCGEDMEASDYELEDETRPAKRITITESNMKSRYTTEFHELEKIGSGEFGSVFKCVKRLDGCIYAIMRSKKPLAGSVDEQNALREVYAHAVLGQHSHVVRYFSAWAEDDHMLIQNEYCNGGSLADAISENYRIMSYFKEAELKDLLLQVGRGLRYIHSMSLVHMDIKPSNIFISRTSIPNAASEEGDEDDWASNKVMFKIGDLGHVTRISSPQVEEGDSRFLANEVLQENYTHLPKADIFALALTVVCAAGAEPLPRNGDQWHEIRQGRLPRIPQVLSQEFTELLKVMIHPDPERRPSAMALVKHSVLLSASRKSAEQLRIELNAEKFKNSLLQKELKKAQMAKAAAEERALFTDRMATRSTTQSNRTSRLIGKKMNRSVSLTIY
# The depositor's hits bear a star; nt = not tested or not shown. Most compounds without a hit are left out; they make up all but 2% or so of the library.
SMILES,Arbovirus inh,Hsp70 activator,PKD1 inh,HMGR II inh,Wee1 stabilizer
CC1CCCCN1C(=O)COc1ccc(F)cc1 (configuration not stated),-1.1,0.0,-4.6,-4.5,9.6*
O=C(COC(=O)c1ccc(NS(=O)(=O)c2cccs2)cc1)Nc1nc2c(F)c(F)c(F)cc2s1,33.5*,-0.1,7.2,-2.6,-0.7
Cc1ccc2nc(SCCCCOc3ccccc3)[nH]c2c1,-20.7,0.3,1.9,-1.0,-0.6
Cc1c(/C=N/NC(=O)c2ccc(Br)o2)cnn1C,nt,nt,nt,nt,1.2
CCC1S/C(=N/C(=O)NC2CCCCC2)NC1=O (configuration not stated),10.6,-0.3,-2.5,10.2*,-1.1
COc1ccc(N=Nc2nc3ccc(Br)cc3n2C)cc1,-10.8,0.1,15.2,0.5,9.9*
CC(=O)/C(=N/Nc1cccc(Cl)c1)Sc1nnc(C(O)c2ccccc2)n1-c1ccccc1 (configuration not stated),47.2*,-0.4,15.0,-2.0,-4.6
Cc1cccc2c1nc(-c1ccccc1)n1cnnc21,1.8,-0.3,-10.8,-1.2,-1.0
Cc1ccccc1NC(=O)COC(=O)c1cc(=O)c2ccccc2o1,23.5,-0.1,-1.4,-0.9,3.3
C[C@]1(C(=O)NCc2cc(F)cc(C(F)(F)F)c2)C=C[C@@H](Cc2ccccc2)N1C(=O)c1ccccc1,-23.4,0.0,-9.6,-3.1,-1.6
COc1ccc(CCC(=O)N(C)CC(=O)Nc2ccc(N3CCOCC3)cc2)cc1,4.2,-0.2,-1.1,9.7*,1.6
CCn1c(COc2ccccc2C)nnc1SCC(=O)O,-1.0,-0.3,-2.7,4.4,-1.6
Nc1nc(-c2ccc(Cl)cc2)cc(C(F)(F)F)n1,11.1,0.4,-1.1,-2.5,0.3
Cc1ccc(N(C(=O)c2cccs2)C2C=CS(=O)(=O)C2)cc1 (configuration not stated),1.2,0.3,-9.9,-6.1,0.3
N#Cc1c(NC(=O)CSc2ncn[nH]2)sc2c1CCCCC2,-22.7,-0.5,-7.0,1.8,0.4
Cc1c(O)c2c3c(cccc3c1O)C(=O)N(c1ccccc1)C2=O,35.5*,-0.5,-3.0,-5.5,-0.6
Cc1cc(NC(=O)C(C)C)ncc1NC(=O)Cc1ccccc1,10.3,0.6,2.0,-7.5,10.3*
O=C(CN1C(=O)C2CC=CCC2C1=O)Nc1nnc(SCc2ccc(F)cc2)s1 (configuration not stated),12.2,-0.4,-5.8,-0.3,-0.2
O=C(Cc1n[nH]c(=O)c2ccccc12)NCc1ccc(Cl)cc1,nt,nt,nt,nt,-2.4
COc1ccccc1N1C(=O)C2C(c3ccccc3F)NN(C(=O)c3ccc(C)cc3)C2C1=O (configuration not stated),-1.2,0.2,-7.5,5.5,-0.8
O=Cc1ccc(-c2cccc([N+](=O)[O-])c2)o1,nt,nt,nt,nt,10.4*
Cc1[nH]c2c(C)cccc2c1CN1CCC(CO)(Cc2ccccc2)CC1,nt,nt,nt,nt,0.2
O=C(Nc1nc(-c2ccc3c(c2)OCO3)cs1)C1COc2ccccc2O1 (configuration not stated),52.2*,-0.2,2.3,-5.9,1.5
Cc1oc(-c2ccccc2F)nc1CS(=O)(=O)CC(=O)NCc1ccco1,4.2,0.8,-1.2,1.2,9.2*
O=C(COc1ccccc1)Nc1nccs1,-1.8,0.0,-8.3,-6.3,9.6*
SMILES,Arbovirus inh,Hsp70 activator,PKD1 inh,HMGR II inh,Wee1 stabilizer
CCC1=NN2C(=N)/C(=C/c3c(C)nn(-c4ccccc4)c3Cl)C(=O)N=C2S1,13.6,-0.3,-0.2,-1.1,-3.9
O=C(NC1CCCC1)C(c1ccncc1)N(C(=O)Cc1cccs1)c1ccccc1 (configuration not stated),-4.3,-0.2,-5.6,10.4*,-1.3
COc1ccc(CC(=O)OCC(=O)Nc2ccc(N3CCOCC3)cc2)cc1,nt,nt,nt,nt,1.8
COc1ccc2nc(NC(=O)c3cccs3)sc2c1,nt,nt,nt,nt,9.5*
O=C(NN1CCOCC1)c1cn(-c2ccccc2)nc1-c1cccs1,nt,nt,nt,nt,5.0
O=C(NN=C1C2CC3CC(C2)CC1C3)c1cccs1,8.8,-0.3,-0.1,-4.0,9.5*
COc1ccc(C2CC(c3ccccc3)=NN2C(=O)COC(=O)c2cc(S(=O)(=O)N3CCOCC3)ccc2F)cc1 (configuration not stated),2.9,-0.2,2.4,-5.1,0.0
Cc1sc2nc(C)n(/N=C/c3ccc(O)cc3O)c(=O)c2c1C,9.0,-0.5,-8.1,-0.3,-4.9
O=S(=O)(c1ccc(Oc2ccc(Cl)cc2)c(S(=O)(=O)N2CCCCC2)c1)N1CCCCC1,38.0*,-0.1,-10.5,-8.0,2.2
CCOC(=O)C1CCCN(C(=O)c2ccc(Cl)c(S(=O)(=O)N3CCCCCC3)c2)C1 (configuration not stated),1.4,0.0,-1.1,0.0,-3.9
COCC(=O)Nc1cc(C(=O)Nc2ccccc2)ccc1Cl,-5.2,-0.4,3.4,-2.8,3.3
CCCN1Cc2cccc(C(=O)NCc3ccc(C)cc3)c2C1=O,-4.9,0.2,-3.0,-1.8,9.3*
CCc1ccccc1Nc1nc(N)nc(CSCC(=O)Nc2ccc(C)c(C)c2)n1,1.4,-0.2,-8.2,-5.9,0.4
Cc1ccc(-c2cc(C(=O)O)n(-c3ccc(S(N)(=O)=O)cc3)n2)cc1,0.7,-0.3,-2.1,15.8*,5.1
CCCC(C(=O)NC(C)(C)C)N(CC1CCCO1)C(=O)c1snc(C(N)=O)c1N (configuration not stated),12.2,-0.2,3.0,-7.5,9.4*
O=C1CCCCC1C(Nc1ccc(Cl)cc1)c1ccccc1 (configuration not stated),-13.5,0.1,-1.6,-6.3,9.5*
C=CCC1C=C(C)CC(CC=C)N1 (configuration not stated),22.7,0.0,-6.5,13.3*,-1.0
O=C(c1cc2cc([N+](=O)[O-])ccc2oc1=O)N1CCN(C2CCCCC2)CC1,0.6,0.3,-4.9,9.7*,-1.4
COc1ccc(C=O)cc1Cn1c(C)cc(C)c(C#N)c1=O,-0.5,0.0,7.9,-4.3,-1.2
O=c1oc(-c2cccs2)nc2ccc(Br)cc12,45.8*,-0.5,-6.8,-1.0,3.3
CCOC(=O)C1=C(C)NC(=O)NC1c1ccc(C)o1 (configuration not stated),5.7,-0.1,-6.1,-2.7,2.8
CCNS(=O)(=O)c1ccc2nc(NC(=O)/C=C/c3cc(OC)c(OC)c(OC)c3)sc2c1,10.1,-0.2,10.6,1.6,-2.6
CSc1ccc(C2CC(=O)Nc3nc(SC)[nH]c(=O)c32)cc1 (configuration not stated),25.8,-0.4,-9.3,22.1*,1.6
COc1ccc(CCNC(=O)COC(=O)CCC(=O)c2ccc(F)cc2)cc1,2.0,0.0,-7.7,8.5,10.7*
O=C(Nc1nnc(SCc2cccc3ccccc23)s1)C1COc2ccccc2O1 (configuration not stated),20.4,-0.3,-3.1,-0.4,0.7
